Hit rate of the full screen: of about 410,000 compounds, about 850 (0.21%) were called active. Roughly 2% stayed inconclusive and do not appear here. Only a selection was taken, and actives are over-represented in it overall. Unmarked numbers belong to inactive results. Calls come from the whole dose curve; as a rule, active = well fitted inhibition curve with a large enough effect; inconclusive = small, poorly fitted or top-dose-only effect, or another doubt; inactive = no such curve, though single readings can be large or run the other way.
The compounds below were run against Glutaminase kidney isoform, mitochondrial (Homo sapiens) (UniProt O94925) (assay: qHTS for Inhibitors of Glutaminase (GLS)). Details: GLS enzymatic activity, qHTS titration; series mostly up to 45.5 µM; activity change, negative = inhibition: at the top concentration.
Glutaminase kidney isoform, mitochondrial (Homo sapiens), sequence (O94925 whole entry, looked up, canonical isoform): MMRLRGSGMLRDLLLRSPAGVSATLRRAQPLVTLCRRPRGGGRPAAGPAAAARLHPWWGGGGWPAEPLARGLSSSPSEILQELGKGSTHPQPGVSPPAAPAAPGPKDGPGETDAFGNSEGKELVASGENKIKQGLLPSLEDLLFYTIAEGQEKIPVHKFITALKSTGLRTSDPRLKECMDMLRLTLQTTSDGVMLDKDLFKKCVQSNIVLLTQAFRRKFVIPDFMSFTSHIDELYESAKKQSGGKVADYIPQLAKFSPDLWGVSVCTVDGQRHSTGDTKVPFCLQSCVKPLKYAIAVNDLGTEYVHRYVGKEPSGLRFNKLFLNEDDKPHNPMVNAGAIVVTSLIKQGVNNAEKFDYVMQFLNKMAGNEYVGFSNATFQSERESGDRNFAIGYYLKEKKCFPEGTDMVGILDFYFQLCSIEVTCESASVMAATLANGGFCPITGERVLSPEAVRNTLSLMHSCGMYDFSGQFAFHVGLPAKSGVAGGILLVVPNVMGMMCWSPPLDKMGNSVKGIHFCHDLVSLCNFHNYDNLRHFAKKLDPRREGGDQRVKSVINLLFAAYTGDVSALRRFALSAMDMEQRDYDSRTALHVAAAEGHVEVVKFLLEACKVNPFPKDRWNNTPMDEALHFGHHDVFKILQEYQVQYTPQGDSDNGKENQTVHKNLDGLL
In short: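 Human kidney-isoform GLS in 45 mM KH2PO4 pH 8.2, 0.02% Tween-20, with compound, started with 1mM L-Glutamine (added stock). Glutamate oxidase/HRP/Amplex red coupled fluorescence read at start and after 30 min at RT.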
% is set by controls: 0 for no effect and ±100 for the full control effect; potency is the fitted concentration of half-maximal effect.

| Compound | activity change, negative = inhibition | Potency |
| --- | --- | --- |
| COc1ccc(OC)c(-n2c(=S)[nH]c3cc(C(=O)N4CCCCC4)ccc3c2=O)c1 | -3.96% |  |
| CC(=O)CC(c1ccccc1)C1C(=O)Oc2ccccc2C1=O (stereo not drawn) | -1.12% |  |
| FC(F)(F)COc1nc(N2CCCCC2)nc(N2CCNCC2)n1 | -3.1% |  |
| C=CC1=C(C(=O)O)N2C(=O)[C@@H](NC(=O)/C(=N/OCC(=O)O)c3csc(N)n3)[C@H]2SC1 |  | 12.6 µM (active) |
| CC(C)c1ccc(S(=O)(=O)Nc2ccc(O)c(Sc3nc4ccccc4s3)c2)cc1 | 25.5% |  |
| COc1cc(/C=C/C(=O)O)cc(S(=O)(=O)Nc2ccccc2SC)c1OC | 22.4% |  |
| Cc1c(CCC(=O)O)c(=O)oc2cc3occ(-c4ccccc4)c3cc12 |  | 11.2 µM (active) |
| C=C1c2c(Cl)ccc(O)c2C(O)=C2C(=O)[C@]3(O)C(O)=C(C(N)=O)C(=O)[C@@H](N(C)C)[C@@H]3[C@@H](O)C12 (stereo partly drawn) |  | 10 µM (active) |
| Cc1ccc(S(=O)(=O)n2nc(C)c(S(=O)(=O)N3CCCCCC3)c2C)cc1 | 4.66% |  |
| O=C(O)CCC(=O)O | -1.49% |  |
| CC(C)(C)C(=O)NCCCNc1ccc([N+](=O)[O-])cc1 | -9.97% |  |
| CCc1cc2c(cc3c(=O)n(CC(=O)N4CCN(c5cc(Cl)ccc5C)CC4)ncn32)s1 | 2.45% |  |
| COC(=O)[C@@H]1CC2=CC(=O)CC[C@]2(C)[C@@]23O[C@@H]2C[C@@]2(C)[C@@H](CC[C@@]24CCC(=O)O4)[C@H]13 | 11.8% |  |
| COc1ccc(Br)cc1CNC(=O)c1cc(=O)[nH]c2ccc(S(=O)(=O)N3CCCC3)cc12 | -6.81% |  |
| CCOC(=O)c1ccccc1NC(=O)CCc1c(C)nc2c(c1C)c(=O)n(C)c(=O)n2C | -6.2% |  |
| CCOC(=O)Nc1ccc2c(c1)N(C(=O)CN1CCN3CCCC3C1)c1ccccc1CC2 (stereo not drawn) | 0.588% |  |
| CCOC(=O)CSc1nc2c(c(=O)n(Cc3ccccc3Cl)c(=O)n2C)n1C |  | 7.94 µM (active) |
| CC(=O)O[C@]1(C(C)=O)CC[C@@H]2[C@@H]3C=C(C)C4=CC(=O)CC[C@@]4(C)[C@H]3CC[C@]21C | 0.635% [at 20 µM] |  |
| CCOC(=O)C1=CCC2C(=O)N(Cc3ccccc3)C(=O)C12 (stereo not drawn) | 5.61% |  |
| CN(N)c1nc(N2CCCC2)nc(N2CCCC2)n1 |  | 14.1 µM (active) |

| Compound | activity change, negative = inhibition | Potency |
| --- | --- | --- |
| Cc1ccnc(SC2CC(=O)N(c3ccccc3)C2=O)n1 (stereo not drawn) | -1.05% |  |
| O=C(O)CC(Cc1ccccc1)C(=O)Nc1ccc([N+](=O)[O-])cc1 (stereo not drawn) | 1.28% |  |
| CCN(CC)S(=O)(=O)c1ccc2c3c(cccc13)C(=O)S2 | -7.06% |  |
| CCN1C(=O)c2ccccc2S(=O)c2ccc(C(=O)NCc3ccc(F)cc3)cc21 (stereo not drawn) | -0.753% |  |
| Cc1ccc(S(=O)(=O)N2CCc3cc(C(=O)Nc4ccc(Cl)cc4C)ccc32)cc1 | 0.0645% |  |
| Cc1ccc(CN2CCC(CNC(=O)c3cnn(-c4ccccc4Cl)c3C3CCN(C(=O)OC(C)(C)C)CC3)CC2)cc1 | 4.11% |  |
| CCc1ccc(NC(=O)CN2C(=O)CCSc3ccc(S(=O)(=O)N4CCCC4)cc32)cc1 | -1.16% |  |
| CO/N=C(\C(=O)N[C@@H]1C(=O)N2C(C(=O)O)=C(Cn3nnc(C)n3)CS[C@H]12)c1csc(N)n1 | 1.07% |  |
| Cc1ccc(NC(=O)Cn2sc3ccccc3c2=O)cc1 |  | 7.08 µM (active) |
| Cc1c(Cl)cccc1NC(=O)C1CCCN(C(=O)c2cnn(-c3ccccc3)c2-n2cccc2)C1 (stereo not drawn) | 17.7% |  |
| COc1cc(C(=O)N2CCC(c3ccncc3)CC2)cc(OC)c1OC | -16% |  |
| C=C(C)C(=O)Nc1cccc(C2=NOC3(C2)C[C@H](C(N)=O)N(C(=O)C(c2ccccc2)c2ccccc2)C3)c1 (stereo partly drawn) |  | 14.1 µM (active) |
| CCOC(=O)c1ccc(NC(=O)C2CCN(S(=O)(=O)c3ccc4c(c3)CCCC(=O)N4)CC2)cc1 | -4.81% |  |
| O=[N+]([O-])c1c(NCCO)cc(Sc2nc3ccccc3s2)c2nonc12 | -18.5% |  |
| O=C1C(c2[nH]c3ccccc3c2O)=Nc2ccccc21 | -15.6% |  |
| CCOc1cccc2c1N[C@@H](c1ccc(C(=O)O)cc1)[C@H]1CC=C[C@@H]21 |  | 3.98 µM (active) |
| O=C(CCSCc1ccccc1F)N1CCN(c2ccc(Cl)cc2)CC1 | 0.607% |  |
| CCOc1cc(/C=N/n2cnnc2)c(Br)cc1O | 27.6% |  |
| COc1cccc(-c2coc3cc4oc(=O)c(CC(=O)O)c(C)c4cc23)c1 | 14.3% |  |
| COc1ccc(C)cc1N(C)C(=O)c1c(C)oc2ncnc(N3CCOCC3)c12 | 1.19% |  |

| Compound | activity change, negative = inhibition | Potency |
| --- | --- | --- |
| CCOC(=O)C1Nc2ccc(C(F)(F)F)cc2C2C=CCC12 (stereo not drawn) | 4.03% |  |
| Cc1ccc(NC(=O)c2cc(S(=O)(=O)NCCC3=CCCCC3)ccc2F)cc1C | -13% |  |
| COc1cccc(-n2c(SCC(=O)NC3CCCCC3)nc3n[nH]c(C)c3c2=N)c1 |  | 10 µM (active) |
| CC[C@]1([C@H]2O[C@@H]([C@@H]3O[C@](O)(CO)[C@@H](C)C[C@H]3C)C[C@H]2C)CC[C@@H]([C@]2(C)CC[C@@]3(C[C@@H](O)[C@@H](C)[C@@H]([C@H](C)[C@H](OC)[C@H](C)C(=O)O)O3)O2)O1 | 0.877% |  |
| Cc1ccccc1NC(=O)c1cc2c([nH]c1=O)CC(C)(C)CC2=O | -24% |  |
| CN1CC(O)c2cc(N=NC(N)=O)c(O)cc21 (stereo not drawn) | 4.71% |  |
| COc1ccc(OC)c(-c2noc(N3CCN(c4cc(Cl)ccc4C)CC3)n2)c1 | -13% |  |
| O=C(Nc1ccccc1)c1nnsc1S(=O)(=O)c1ccc(Cl)cc1 |  | 14.1 µM (active) |
| O=C(O)c1cccc(S(=O)(=O)Nc2ccc(O)cc2Sc2nc3ccccc3s2)c1 |  | 14.1 µM (active) |
| CCOc1ccc(NS(=O)(=O)c2ccc(N)cc2)nn1 | -3.75% |  |
| COc1cc2c(cc1OC)[C@@H](Cc1cc(OC)c(OC)c(OC)c1)[N+](C)(CCCOC(=O)CC/C=C/CCC(=O)OCCC[N+]1(C)CCc3cc(OC)c(OC)cc3[C@H]1Cc1cc(OC)c(OC)c(OC)c1)CC2 (stereo partly drawn) | 0.105% |  |
| CN(C)CCCSc1ccccc1NC(=O)/C=C/c1ccccc1 | 14.7% |  |
| Cc1cn([C@H]2CC(F)[C@@H](CO)O2)c(=O)[nH]c1=O (stereo partly drawn) | 1.43% |  |
| COc1cc2c(cc1OC)CC(=O)N(CCCN(C)C[C@H]1Cc3cc(OC)c(OC)cc31)CC2 | 33.9% |  |
| COc1ccc(OC)c(NC(=O)CSc2nc3cccnc3n2C)c1 | -1.35% |  |
| COc1ccc(CNC(=O)C(Cc2ccccc2)n2cccc2)cc1 (stereo not drawn) | -3.68% |  |
| Cn1cnc2c1c(=O)n(Cc1ccccc1C#N)c(=O)n2C | -19% |  |
| CCCCCCCCCc1ccc(OCCOCCOCCOCCOCCOCCOCCOCCOCCO)cc1 | 1.72% |  |
